An excerpt weighted towards active compounds, which were near 13% of everything screened.
USP10 block = inhibitors of human USP10 deubiquitinase. Ubiquitin carboxyl-terminal hydrolase 10 (Homo sapiens), Q14694. purified USP10, Ub-rhodamine fluorescence, 60 min. inhibition, % at 20 µM. 47,000 compounds, 1.1% hits. AID 1645856, 2021
USP8 inh = inhibitors of human USP8 deubiquitinase | Ubiquitin carboxyl-terminal hydrolase 8 (Homo sapiens), P40818 | 47,000 compounds, 4.2% hits | inhibition, % at 20 µM | AID 1645853, 2021 | purified USP8, Ub-rhodamine cleavage fluorescence, 30 min
USP30 inh = inhibitors of human USP30 deubiquitinase; AID 1645860, 2021; 47,000 compounds, 5.3% hits; Ubiquitin carboxyl-terminal hydrolase 30 (Homo sapiens), Q70CQ3; inhibition, % at 25 µM; purified USP30, Ub-rhodamine cleavage fluorescence
Target sequence (Q70CQ3 whole entry, looked up): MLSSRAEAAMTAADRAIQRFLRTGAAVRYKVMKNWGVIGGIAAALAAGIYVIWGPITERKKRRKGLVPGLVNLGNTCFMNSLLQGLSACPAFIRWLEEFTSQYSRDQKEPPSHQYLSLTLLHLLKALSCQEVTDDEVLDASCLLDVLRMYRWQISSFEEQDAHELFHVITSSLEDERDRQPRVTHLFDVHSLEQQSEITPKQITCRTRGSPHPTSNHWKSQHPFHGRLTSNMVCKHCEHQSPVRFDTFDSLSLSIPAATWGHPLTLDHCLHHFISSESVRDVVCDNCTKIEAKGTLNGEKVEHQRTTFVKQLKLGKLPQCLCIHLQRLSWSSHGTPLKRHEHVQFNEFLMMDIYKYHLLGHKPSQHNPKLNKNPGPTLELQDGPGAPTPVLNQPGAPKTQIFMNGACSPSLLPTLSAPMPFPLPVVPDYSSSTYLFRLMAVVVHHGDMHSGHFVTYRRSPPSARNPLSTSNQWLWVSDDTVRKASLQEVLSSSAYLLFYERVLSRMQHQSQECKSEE
USP17 block = inhibitors of human USP17 deubiquitinase; Ubiquitin carboxyl-terminal hydrolase 17-like protein 5 (Homo sapiens), A8MUK1; purified USP17, Ub-rhodamine cleavage fluorescence, 3 h; inhibition, % at 50 µM; 47,000 compounds, 6.5% hits; AID 1645855, 2021
OTUD3 block = inhibitors of human OTUD3 deubiquitinase | AID 1645858, 2021 | inhibition, % at 25 µM | purified OTUD3, Ub-rhodamine fluorescence, 2 h | 47,000 compounds, 0.7% hits | OTU domain-containing protein 3 (Homo sapiens), Q5T2D3
USP28 inh = inhibitors of human USP28 deubiquitinase. Ubiquitin carboxyl-terminal hydrolase 28 (Homo sapiens), Q96RU2. purified USP28, Ub-rhodamine cleavage fluorescence, 30 min. inhibition, % at 25 µM. 47,000 compounds, 3% hits. AID 1645857, 2021
Each line names hits and unclear results; the compound was inactive in the other large screens. Cut-off read from the data, not from the text of the source: active = inhibition above about 30%; inactive = the rest.

Cc1cccc(NC(=O)C2CCC(=O)N2S(=O)(=O)c2ccccc2)c1 (centres undefined)	none
CC(C(=O)Nc1ccc2[nH]c(=O)[nH]c2c1)N1CCCCCC1 (centres undefined)	none
CC1(c2ncc(CNC(=O)c3n[nH]c4c3CCCC4)cn2)CCCCO1 (centres undefined)	USP30 inh 31.6
CCOC(=O)c1[nH]c2c(c1Cc1ccccc1)C(=O)CC(C)(C)C2	USP17 block 42
COc1ccccc1CNC(=O)CCC(=O)Nc1ccc2nc(N3CCN(C)CC3)cc(C)c2c1	none
Cc1noc(C)c1C(=O)N1C[C@H]2CC(Oc3ccccc3)C[C@H]2C1 (some centres undefined)	none
CCOc1ccccc1NC(=O)Cn1c(=O)n(CCCC(=O)NCc2ccc(C)cc2)c(=O)c2sccc21	USP10 block 56, USP8 inh 47, USP30 inh 37, USP17 block 83, USP28 inh 36
CCc1ccc(-n2c(=O)[nH]c3c(c2=O)C(C)(C)Cc2ccccc2-3)cc1	USP17 block 37
CC1CCCN(CCCNC(=O)c2ccc(N3CCc4ccccc43)s2)C1 (centres undefined)	USP28 inh 58.0
COc1cccc(Cn2cc(C(=O)O)c(S(=O)(=O)N3CCCCC3)n2)c1	none
CC(NC(=O)c1ccccc1)c1nc2ccccc2n1CC(=O)Nc1ccc2c(c1)OCO2 (centres undefined)	USP10 block 56, USP8 inh 74, USP30 inh 49, USP17 block 54
c1ccc(-c2cc(NC3CC3)nc(-c3ccncc3)n2)cc1	none
Brc1ccccc1Cc1nc(-c2ccn3cnnc3c2)no1	none
O=C(COc1ccc(-n2cnnn2)cc1)Nc1ccc(F)c(Cl)c1	USP17 block 42
COc1ccc(CC(=O)N2CCC(c3[nH]nc4nccnc34)CC2)cc1	none
O=C(C1CCN(c2nc3nc[nH]c(=O)c3s2)CC1)N1CCN(C2CCCCC2)CC1	none
O=C(CNC(=O)c1cc2c(=O)n3ccccc3nc2s1)c1ccccc1	USP8 inh 43.7
Cc1ccc2nc(NC(=O)C3CCCN3S(=O)(=O)c3ccc4c(c3)OCCO4)sc2c1 (centres undefined)	USP28 inh 53
Cc1ccccc1Cn1c(=O)n(CC2CCC(C(=O)NC3CCCC3)CC2)c(=O)c2ccccc21 (centres undefined)	none
Cc1ccc2c(Sc3ccc(Cl)cc3)c(C(=O)N3CCC4(CC3)OCCO4)[nH]c2c1	USP28 inh 32
COc1cccc(Cn2nc3n(CC(C)C)c(=O)c4ccc(C(=O)NCC(C)C)cc4n3c2=O)c1	USP30 inh 65, USP17 block 39, OTUD3 block 36
CCOC(=O)c1cnn(-c2ccc(C(=O)NCCCN3CCCCCC3)cc2)c1N	none
CCN1CCN(c2ccc(C(=O)O)cc2NS(=O)(=O)c2ccc(C(C)C)cc2)CC1	USP8 inh 81
O=C(Cn1nnc(-c2ccc(F)cc2)n1)NCCc1ccccc1	USP17 block 74
Cc1ccccc1C(C(=O)Nc1ccc(F)cc1)N(C(=O)c1cnccn1)c1cccc(F)c1 (centres undefined)	none
Cc1ccc(-n2nnc(C(=O)Nc3ccc(C)c(C)c3)c2C)cc1	USP8 inh 40
Cc1ccc(NC(=O)Cn2c3ncccc3c(=O)n2-c2ccccc2)cc1	none
COc1cccc(CNC(=O)CCC(=O)Nc2ccc3nc(N4CCCCC4)cc(C)c3c2)c1	none
CCOC(=O)Cn1c(=O)c(C(=O)NC(=O)OCC)cn(Cc2cccs2)c1=O	USP30 inh 31
CC(=O)c1cc(Cl)ccc1OCC(=O)N1CCCc2ccccc21	none
Cc1sc(-c2ccncc2)nc1OC(=O)c1ccc(F)cc1F	none
CC(=O)Nc1ccc(C(=O)/C=C2\NCCc3cc4c(cc32)OCCCO4)cc1	USP8 inh 44.5
CC1(C)CC(=O)C2=C(C1)Nc1ccccc1N(Cc1ccccc1)C2c1ccccc1Cl (centres undefined)	none
COC(=O)CC[C@H]1CNC(=O)[C@@H]2[C@@H](CCN2Cc2ccc(C)cc2)N1C	none
O=C(CSc1nnc(C2CC2)n1-c1ccccc1)c1ccc(F)c(F)c1	USP30 inh 32
Cn1c(C(=O)NCc2ccc(F)cc2)cc2sc(Cl)cc21	USP30 inh 33.6
Cc1ccc(C(=O)c2cn(CC(=O)Nc3ccc(C(C)C)cc3)c3ccc(C)cc3c2=O)cc1	none (no result: USP30 inh, USP28 inh)
CC(=O)N1CCN(Cc2cc3c(C)nn(-c4ccc(F)cc4)c3[nH]c2=O)CC1	none
CCCCNC(=O)C1Sc2nnc(-c3ccccc3)n2NC1c1ccccc1 (centres undefined)	USP30 inh 50
Cc1ccc(C(C)C)cc1C(=O)CC1(O)C(=O)N(CCc2ccccc2)c2ccccc21 (centres undefined)	none
Cc1cccc(N2CCN(C(=O)c3nnn(-c4ccc(F)cc4)n3)CC2)c1	USP28 inh 56
O=C(CSc1ncnc2c1cnn2-c1ccccc1)Nc1ccccc1-c1ccccc1	USP30 inh 31
COc1ccc(CNc2ncnc3c2[nH]c2ccc(F)cc23)cc1OC	none
COc1ccc(C(=O)Nc2cccc(-c3nc4ncccc4o3)c2)cc1	none
Cc1cc(=O)oc2cc(NC(=O)c3ccc4c(=O)n5c(nc4c3)CCCC5)ccc12	none
Cc1nn(-c2ccccc2)c(C)c1NC(=O)c1cnn(Cc2ccccc2)c1	USP28 inh 31
O=C1N[C@@H]2CN(C(=O)c3cccc(C(F)(F)F)c3)CC[C@H]2CO1	none
COc1ccc(C)cc1NC(=O)c1ccc(-n2nnnc2SC)cc1	USP30 inh 52, USP17 block 73
N#Cc1ccc(N2CCN(S(=O)(=O)c3ccc(Cl)cc3)CC2)cc1	USP30 inh 30.9
Cc1ccnc(NC(=O)c2ccn(COc3ccc(Cl)cc3)n2)c1	USP8 inh 31.0, USP30 inh 71.7, USP17 block 46.6
O=C(Nc1ccc2ccccc2n1)c1ccc(Cl)cc1	USP8 inh 59.2, USP30 inh 62.5, USP17 block 30.1
CCN1CCN(C(=O)Cn2c(=O)[nH]c3c(-c4ccccc4)c[nH]c3c2=O)CC1	none
Cc1ccc(OCC(=O)Nc2cccc(-c3nc4ncccc4o3)c2)c(C)c1	USP30 inh 59.0
CCOC(=O)N1CCN(S(=O)(=O)c2ccc(C(=O)Nc3ccc(OC)c4ccccc34)cc2)CC1	USP8 inh 56

Bioassay records from PubChem BioAssay.
